In all, about 5,500 compounds went through this assay and about 2,000 (36%) were called active. Roughly 18% stayed inconclusive and do not appear here. Cut-off read from the data, not from the text of the source: active = normalized growth mostly below about 0.91 (no sharp cut-off); inconclusive = no clear call, values can overlap the other calls; inactive = mostly above about 0.92. The list shows a part of the results.
Assay: chemical genetic growth profiling, strain panel (AID 1159580);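 note: tested at 20 µM; growth read once vehicle control cultures reached saturation at 30 °C; 1 = growth at the plate median or of vehicle wells; lower values mean less growth of the strain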
Conditions: S. cerevisiae deletion strains, growth OD

Measured: normalized growth

COc1c2ccoc2c(OC)c2oc(=O)ccc12
inactive: locus YJR066W, strain TOR1, stronger effect = lower value 0.939 | locus YJR075W, strain HOC1, stronger effect = lower value 0.964 | locus YKL009W, strain mrt4, stronger effect = lower value 0.956 | locus YKL068W, stronger effect = lower value 0.996 | locus YKL085W, strain MDH1 (second series), stronger effect = lower value 0.987 | locus YKL085W, strain MDH1, stronger effect = lower value 0.987 | locus YKL160W, strain elf1, stronger effect = lower value 0.933 | locus YKL190W, strain CNB1, stronger effect = lower value 0.985 | locus YKR001C, strain vps1, stronger effect = lower value 0.905 | locus YKR026C, strain gcn3, stronger effect = lower value 0.99 | locus YKR091W, strain srl3, stronger effect = lower value 0.991 | locus YLL001W, strain dnm1, stronger effect = lower value 0.909 | locus YLL026W, stronger effect = lower value 0.979 | locus YLL041C, strain sdh2, stronger effect = lower value 0.981 | locus YLR027C, strain aat2, stronger effect = lower value 0.975 | locus YLR039C, strain RIC1, stronger effect = lower value 0.964 | locus YLR058C, strain SHM2, stronger effect = lower value 0.959 | locus YLR102C, strain apc9, stronger effect = lower value 0.979 | locus YLR113W, strain HOG1, stronger effect = lower value 1.05 | locus YLR221C, strain rsa3, stronger effect = lower value 0.983 | locus YLR262C, strain YPT6 (second series), stronger effect = lower value 0.969 | locus YLR262C, strain YPT6, stronger effect = lower value 1.05 | locus YLR268W, strain sec22, stronger effect = lower value 0.921 | locus YLR320W, strain mms22, stronger effect = lower value 0.945 | locus YLR330W, strain CHS5, stronger effect = lower value 0.963 | locus YLR342W, strain FKS1, stronger effect = lower value 0.99 | locus YLR357W, strain rsc2, stronger effect = lower value 1.06 | locus YLR370C, strain arc18, stronger effect = lower value 0.988 | locus YLR384C, strain iki3, stronger effect = lower value 0.991 | locus YLR418C, strain cdc73, stronger effect = lower value 0.932 | locus YML016C, strain PPZ1, stronger effect = lower value 0.948 | locus YML032C, strain rad52, stronger effect = lower value 0.951 | locus YML124C, strain tub3, stronger effect = lower value 0.974 | locus YMR058W, strain fet3, stronger effect = lower value 0.921 | locus YMR078C, strain ctf18, stronger effect = lower value 0.969 | locus YMR125W, strain sto1, stronger effect = lower value 0.994 | locus YMR129W, stronger effect = lower value 0.986 | locus YMR205C, strain PFK2, stronger effect = lower value 0.913 | locus YMR223W, strain ubp8, stronger effect = lower value 0.974 | locus YMR231W, strain pep5, stronger effect = lower value 0.991 | locus YMR263W, strain SAP30, stronger effect = lower value 0.973 | locus YMR307W, strain GAS1, stronger effect = lower value 0.956 | locus YNL067W, strain RPL9B, stronger effect = lower value 0.999 | locus YNL128W, strain TEP1, stronger effect = lower value 0.932 | locus YNL153C, strain GIM3, stronger effect = lower value 0.947 | locus YNL183C, strain NPR1, stronger effect = lower value 0.939 | locus YNL209W, strain ssb2, stronger effect = lower value 0.958 | locus YNL233W, strain BNI4, stronger effect = lower value 0.946 | locus YNL250W, strain rad50, stronger effect = lower value 0.988 | locus YNL271C, strain bni1, stronger effect = lower value 0.983 | locus YNL298W, strain CLA4, stronger effect = lower value 0.929 | locus YNL307C, strain MCK1, stronger effect = lower value 0.949 | locus YNL322C, strain KRE1 (second series), stronger effect = lower value 0.986 | locus YNR049C, strain mso1, stronger effect = lower value 0.993 | locus YNR052C, strain pop2, stronger effect = lower value 1 | locus YOL006C, strain TOP1, stronger effect = lower value 0.691 | locus YOL012C, strain htz1 0.85 | locus YOL147C, strain pex11, stronger effect = lower value 0.984 | locus YOR001W, strain rrp6, stronger effect = lower value 0.978 | locus YOR061W, strain CKA2, stronger effect = lower value 0.931 | locus YOR069W, strain VPS5, stronger effect = lower value 0.994 | locus YOR070C, strain gyp1, stronger effect = lower value 0.951 | locus YOR080W, strain dia2, stronger effect = lower value 0.992 | locus YOR083W, strain WHI5, stronger effect = lower value 0.943 | locus YOR106W, strain vam3, stronger effect = lower value 0.875 | locus YOR136W, strain idh2, stronger effect = lower value 0.959 | locus YOR144C, strain elg1, stronger effect = lower value 0.969 | locus YOR231W, strain MKK1, stronger effect = lower value 0.962 | locus YOR265W, strain rbl2, stronger effect = lower value 0.979 | locus YOR270C, strain vph1, stronger effect = lower value 0.815 | locus YOR290C, strain snf2, stronger effect = lower value 0.876 | locus YOR316C, strain cot1, stronger effect = lower value 0.948 | locus YPL051W, strain arl3, stronger effect = lower value 0.928 | locus YPL055C, strain LGE1, stronger effect = lower value 0.868 | locus YPL240C, strain hsp82, stronger effect = lower value 0.939 | locus YPL241C, strain CIN2, stronger effect = lower value 0.993 | locus YPL256C, strain CLN2, stronger effect = lower value 1.08 | locus YPR119W, strain clb2, stronger effect = lower value 0.997 | locus YPR141C, strain kar3, stronger effect = lower value 0.98 | locus YPR163C, strain tif3, stronger effect = lower value 0.948 | locus YPR167C, strain met16, stronger effect = lower value 0.983 | strain wtn01, stronger effect = lower value 0.91
active: locus YLR258W, strain gsy2, stronger effect = lower value 0.907 | locus YLR371W, strain rom2, stronger effect = lower value 0.84 | locus YML120C, strain ndi1, stronger effect = lower value 0.901 | locus YNL071W, strain lat1, stronger effect = lower value 0.915 | locus YNL248C, strain rpa49, stronger effect = lower value 0.849 | locus YOR184W, strain ser1, stronger effect = lower value 0.871 | locus YPL078C, strain atp4, stronger effect = lower value 0.882 | locus YPL106C, strain sse1, stronger effect = lower value 0.832

— PubChem BioAssay AID1159580 (chemical genetic matrix, 2015)
